Data as given in the supplement of paper PMC13380429.

Experiments:
[1] = tested on: Vero E6 infected with SARS-CoV-2; test: morphology score (similarity to uninfected cells); higher = more like uninfected cells; conditions: 24 h
[2] = tested on: Vero E6 infected with SARS-CoV-2; test: SARS-CoV-2 infection rate relative to infected DMSO; higher = more infection, active = 60 or less; conditions: 24 h

| SMILES | morphology score [1] | SARS-CoV-2 infection rate [2] |
| --- | --- | --- |
| Cc1c[nH]c(=O)n(CCCN2CCN(c3ccccc3OCC(F)(F)F)CC2)c1=O (10 µM) | 0.0456 | 111% (inactive) |
| CN(C)CCCCSC(=N)N (10 µM) | 0.0735 | 100% (inactive) |
| NS(=O)(=O)c1cc2c(cc1C(F)(F)F)NCNS2(=O)=O [hydroflumethiazide] (10 µM) | 0.112 | 112% (inactive) |
| NC(N)=Nc1nc(CSCC/C(N)=N/S(N)(=O)=O)cs1 [Famotidine] (10 µM) | -0.0119 | 106% (inactive) |
| Cc1ccc(Cl)c(OC[C@H](O)CNC(C)C)c1 [1-(2-chloro-5-methylphenoxy)-3-(isopropylamino)-2-propanol] (10 µM) | 0.0769 | 95.5% (inactive) |
| Cc1nc2ccccc2c(-c2ccc3c4c(ccnc24)CCO3)c1[C@H](OC(C)(C)C)C(=O)O (10 µM) | 0.0152 | 104% (inactive) |
| CO[C@H]1C[C@@H]2CC[C@@H](C)[C@@](O)(O2)C(=O)C(=O)N2CCCC[C@H]2C(=O)O[C@H]([C@H](C)C[C@@H]2CC[C@H](n3cnnn3)[C@H](OC)C2)CC(=O)[C@H](C)/C=C(\C)[C@@H](O)[C@@H](OC)C(=O)[C@H](C)C[C@H](C)/C=C/C=C/C=C/1C [zotarolimus] (0.833333 µM) | -0.292 | 119% (inactive) |
| N#CCC(=O)c1ccccc1 (10 µM) | 0.0172 | 112% (inactive) |
| CN(C)CCN1C(=O)c2cccc3cc(NC(N)=O)cc(c23)C1=O [unbs-5162] (10 µM) | 0.115 | 102% (inactive) |
| CCOc1cn(-c2ccc(F)cc2C)nc1C(=O)Nc1ccc(Oc2ccnc3cc(OC)c(OC)cc23)c(F)c1 (10 µM) | 0.685 | 110% (inactive) |
| Clc1ccccc1CN1CCc2sccc2C1 [ticlopidine] (10 µM) | 0.199 | 92.5% (inactive) |
| O=C(O)/C=C/c1ccc(O)cc1 [naringeninic-acid] (10 µM) | 0.0231 | 102% (inactive) |
| N[C@@H](C(=O)O)[C@@H](OCc1ccccc1)C(=O)O.N[C@H](C(=O)O)[C@H](OCc1ccccc1)C(=O)O (10 µM) | 0.0333 | 106% (inactive) |
| Nc1cc(C(Cl)=C(Cl)Cl)c(S(N)(=O)=O)cc1S(N)(=O)=O [clorsulon] (10 µM) | 0.206 | 98% (inactive) |
| Cc1ccc(C)c([C@H](O)CNC(C)C)c1 [benzenemethanol,-2,5-dimethyl-[[(1-methylethyl)amino]methyl]] (10 µM) | 0.0583 | 106% (inactive) |
| Cc1noc(NS(=O)(=O)c2cccc3c(N(C)C)cccc23)c1C (10 µM) | 0.115 | 95.5% (inactive) |
| CCN(CC)CCCCNc1ncc2cc(-c3cc(OC)cc(OC)c3)c(NC(=O)NC(C)(C)C)nc2n1 (0.833333 µM) | 0.13 | 107% (inactive) |
| O=S(=O)(O)Oc1ccc(C(c2ccc(OS(=O)(=O)O)cc2)c2ccccn2)cc1 [sodium-picosulfate] (10 µM) | 0.154 | 101% (inactive) |
| Cc1cccc(Nc2ccncc2S(=O)(=O)NC(=O)NC(C)C)c1 [torasemide] (10 µM) | 0.215 | 102% (inactive) |
| O=C(Nc1ccccc1-c1cn2c(CN3CCNCC3)csc2n1)c1cnc2ccccc2n1 (0.833333 µM) | 0.075 | 114% (inactive) |

| SMILES | morphology score [1] | SARS-CoV-2 infection rate [2] |
| --- | --- | --- |
| c1nc2c(NC3CCCCC3)nc(Nc3ccc(N4CCOCC4)cc3)nc2[nH]1 [reversine] (10 µM) | -0.11 | 106% (inactive) |
| Fc1ccc(Cl)cc1-c1nc(Nc2ccncc2)c2nccnc2n1 (10 µM) | 0.0882 | 101% (inactive) |
| CCNC(=O)[C@@H]1CCCN1C(=O)[C@H](CCCNC(=N)N)NC(=O)[C@H](CC(C)C)NC(=O)[C@@H](C)NC(=O)[C@H](Cc1ccc(O)cc1)NC(=O)[C@H](CO)NC(=O)[C@H](Cc1c[nH]c2ccccc12)NC(=O)[C@H](Cc1cnc[nH]1)NC(=O)[C@@H]1CCC(=O)N1 [alarelin] (10 µM) | -0.246 | 114% (inactive) |
| CCOCCn1c(C2CCN(CCc3ccc(C(C)(C)C(=O)O)cc3)CC2)nc2ccccc21 [bilastine] (10 µM) | 0.144 | 107% (inactive) |
| CCCCN1[C@@H]2CC[C@H]1C[C@@H](OC(c1ccc(F)cc1)c1ccc(F)cc1)C2 (0.833333 µM) | 0.0455 | 86% (inactive) |
| CC1(C)S[C@@H]2[C@H](NC(=O)Cc3ccccc3)C(=O)N2[C@H]1C(=O)O [benzylpenicillin] (10 µM) | -0.0812 | 114% (inactive) |
| CC(=O)OC[C@H]1O[C@@H]([S-])[C@H](OC(C)=O)[C@@H](OC(C)=O)[C@@H]1OC(C)=O.CCP(CC)CC.[Au+] [auranofin] (0.833333 µM) | 0.3 | 79% (inactive) |
| CS(=O)(=O)c1ccc([C@@H](O)[C@@H](CO)NC(=O)C(Cl)Cl)cc1 [thiamphenicol] (10 µM) | -0.172 | 118% (inactive) |
| C[C@@H](O)[C@H](N)C(=O)N1CCC[C@H]1C(=O)N1CCC[C@H]1C(=O)N[C@H](C(N)=O)[C@@H](C)O [rapastinel] (10 µM) | -0.00969 | 94% (inactive) |
| CCCCC/N=c1\ccn(Cc2ccccc2)c2ccccc12 (10 µM) | 0.0295 | 108% (inactive) |
| Cc1cc(C)c(S(=O)(=O)Nc2ccccc2C(F)(F)F)c(C)c1 (10 µM) | -0.0872 | 113% (inactive) |
| CNC(=O)c1cc(COc2nnc(Nc3ccc(Cl)cc3)c3ccoc23)ccn1 [telatinib] (10 µM) | 0.0611 | 107% (inactive) |
| Nc1nc2c(ncn2[C@@H]2O[C@H](CO)[C@@H](O)[C@H]2O)c(=O)[nH]1 [guanosine] (10 µM) | 0.0982 | 106% (inactive) |
| CN(C)[C@@H]1C(O)=C(C(N)=O)C(=O)[C@@]2(O)C(O)=C3C(=O)c4c(O)cccc4[C@@](C)(O)[C@H]3C[C@@H]12 [tetracycline] (10 µM) | 0.157 | 100% (inactive) |
| CCN1CCN(Cc2ccc(Nc3ncc(F)c(-c4cc(F)c5nc(C)n(C(C)C)c5c4)n3)nc2)CC1 [abemaciclib] (10 µM) | 0.0416 | 107% (inactive) |
| CCCCN(CCCC)CCC(O)c1cc2c(Cl)cc(Cl)cc2c2cc(C(F)(F)F)ccc12 (stereo unspecified) [halofantrine] (10 µM) | 0.406 | 79.5% (inactive) |
| COc1cc2ncnc(Nc3ccc(Oc4ccccc4)cc3)c2cc1OC [SRC-kinase-inhibitor-I] (0.833333 µM) | 0.0162 | 110% (inactive) |
| Cc1cccc(-c2[nH]c(C(C)(C)C)nc2-c2ccc3c(c2)OCO3)n1 (10 µM) | -0.132 | 115% (inactive) |
| CN(C)c1nc(N)c(C(=O)Nc2cccnc2)nc1Cl (10 µM) | 0.226 | 79% (inactive) |
| CC(C)(C(=O)O)c1ccc(C(O)CCCN2CCC(C(O)(c3ccccc3)c3ccccc3)CC2)cc1 (stereo unspecified) [fexofenadine] (10 µM) | -0.361 | 122% (inactive) |

| SMILES | morphology score [1] | SARS-CoV-2 infection rate [2] |
| --- | --- | --- |
| Cc1ccccc1CN1C(=O)C2=C(CCN(Cc3ccccc3)C2)N2CCN=C12 (0.833333 µM) | -0.16 | 82% (inactive) |
| Cc1ccccc1/N=N/c1ccc(/N=N/c2c(O)ccc3ccccc23)c(C)c1 [sudan-IV] (10 µM) | 0.126 | 92% (inactive) |
| O=C(Nc1nc2cccc(-c3ccc(CN4CCS(=O)(=O)CC4)cc3)n2n1)C1CC1 [filgotinib] (10 µM) | 0.154 | 97% (inactive) |
| COc1ccc(S(=O)(=O)Nc2cc(Cl)cc(Cl)c2OC)cc1N1CCNCC1 (10 µM) | 0.132 | 97.5% (inactive) |
| CC(C)C(=O)Oc1ccc(CO)cc1[C@H](CCN(C(C)C)C(C)C)c1ccccc1 [fesoterodine] (10 µM) | 0.096 | 108% (inactive) |
| S=C(NCCc1ccccn1)Nc1ccc(Br)cn1 [trovirdine] (10 µM) | 0.00939 | 110% (inactive) |
| CC(C)(C)NCc1cc(Nc2ccnc3cc(Cl)ccc23)c2c(c1O)CCCC2 [naphthoquine-phosphate] (10 µM) | 0.103 | 109% (inactive) |
| COc1cc2nc(N3CCN(C(=O)C4CCCO4)CC3)nc(N)c2cc1OC (stereo unspecified) [terazosin] (10 µM) | -0.108 | 110% (inactive) |
| CC(=O)Oc1cc2c(s1)CCN(C(C(=O)C1CC1)c1ccccc1F)C2 (stereo unspecified) [prasugrel] (10 µM) | 0.0783 | 108% (inactive) |
| CCOC(=O)c1ccc(N2NC(=O)/C(=C/c3ccc([N+](=O)[O-])o3)C2=O)cc1 (10 µM) | 0.149 | 85% (inactive) |
| CC(C)(C)c1ccc2cc(C#N)c(C#N)cc2c1 (10 µM) | 0.103 | 105% (inactive) |
| CC[C@H](C)[C@H](N)C(=O)O [isoleucine] (10 µM) | 0.202 | 106% (inactive) |
| Nc1nccs1 [aminothiazole] (10 µM) | 0.0165 | 104% (inactive) |
| C=C1CC[C@H](O)C/C1=C/C=C1\CCC[C@]2(C)[C@@H]([C@H](C)CCCC(C)C)CC[C@@H]12 [cholecalciferol] (10 µM) | -0.0066 | 96.5% (inactive) |
| CC(C)=CCC/C(C)=C/CC/C(C)=C/CC[C@]1(C)CCc2cc(O)cc(C)c2O1 [delta-tocotrienol] (10 µM) | 0.0442 | 104% (inactive) |
| CC(C)=CCC/C(C)=C/CNCCNC1C2CC3CC(C2)CC1C3 (stereo unspecified) (10 µM) | 0.122 | 94.5% (inactive) |
| COc1ccc(N(C)c2nc(C)nc3ccccc23)cc1 [verubulin] (10 µM) | -0.0973 | 95% (inactive) |
| O=C1c2c(O)cccc2Cc2cccc(O)c21 [anthralin] (10 µM) | -0.0665 | 94% (inactive) |
